Screening data from PubChem.
NPC1 prom act – qHTS Assay for NPC1 Promoter Activators; Huh7 NPC1 promoter luciferase reporter, 24 h; AID 485313, 2010; Potency, µM (top dose mostly 9.22 µM), for inactives: at the highest dose activation, hits mostly activators; actives 2.4% (n = 320,000); also: % of control where 0% means no effect; nearly all actives have a fitted effect of over 60% in size
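Luciferase expression driven by the NPC1 promoter was measured in stably transfected Huh7 cells after a 24 h compound incubation, using a luciferase reagent and a luminescence read.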
SMN2 splice enh – qHTS Assay for Enhancers of SMN2 Splice Variant Expression. HEK293 SMN2-luciferase splicing reporter, luminescence, 30-36 h. Potency, µM (top dose mostly 46.1 µM), without a hit: at the top dose activity change, positive = activation, actives largely listed as activators. actives 2.8% (n = 210,000). AID 1458, 2008; also: % of control where 0% means no effect; nearly all actives have a fitted effect of over 55% in size
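qHTS luciferase splicing reporter: luminescence rises when SMN2 exon 7 is included in transfected HEK293 cells. Compound exposure lasted 30-36 h at 37C, with 4.5 mM final sodium butyrate as control, followed by a ONE-Glo read.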
Rab9 prom act – qHTS Assay for Rab9 Promoter Activators; Huh7 Rab9 promoter-luciferase reporter, luminescence, 24 h; Potency, µM (series often up to 9.22 µM), for the others: at the top dose activation, negative = inhibition, most hits filed as activators; actives 2.8% (n = 320,000); AID 485297, 2010; also: % of control where 0% means no effect; nearly all actives have a fitted effect of over 60% in size
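Measured in stably transfected Huh7 cells bearing a Rab9 promoter–luciferase construct: 24 h compound treatment at 37 °C, followed by luminescence detection.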
ELG1 genotox – qHTS screen for small molecules that induce genotoxicity in human embryonic kidney (HEK293T) cells expressing luciferase-tagged ELG1; HEK293T ELG1-luciferase reporter, luminescence, 16 h; Potency, µM (top dose mostly 46 µM), inactives show at the top dose activity change, positive = activation, most hits filed as activators; AID 504466, 2011; actives 1.3% (n = 330,000); also: % of control where 0% means no effect; nearly all actives have a fitted effect of over 60% in size
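Luminescence read-out: rising ELG1-luciferase signal, reflecting elevated ELG1 protein under genetic stress, flags genotoxic compounds. Cells were treated for 16 hr at 37 °C before ONE-Glo detection.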
p53 reactivator – qHTS assay for re-activators of p53 using a Luc reporter. H1299 p53-A138V BP100-luciferase reporter, luminescence, 24 h. Potency, µM (series often up to 92.2 µM), for inactives: at the highest dose activity change, positive = activation, actives largely listed as activators. actives 0.063% (n = 320,000). AID 504706, 2011; also: % of control where 0% means no effect; nearly all actives have a fitted effect of over 45% in size
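H1299 (p53-null), stable ts p53-A138V + BP100-Luc; 1000 cells/well, Opti-MEM/10% FBS; cpd 4 pt, 1:5; 24 h, 37 deg C, 5% CO2; detection reagent 10 min RT; luminescence.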
FLuc modulator – qHTS profiling assay for firefly luciferase inhibitor/activator using purifed enzyme and Km concentrations of substrates (counterscreen for miR-21 project). Luciferin 4-monooxygenase (Photinus pyralis), P08659. purified FLuc, Km substrates, luminescence inhibition. Potency, µM (titrated, usually from 57.5 µM), for the others: at the top dose activity change, negative = inhibition, most hits filed as inhibitors. actives 6.9% (n = 360,000);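 also: plate controls were vehicle for no effect and reference inhibitor for full effect; nearly all actives have a fitted effect of over 55% in size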
Target sequence (P08659 whole entry, looked up): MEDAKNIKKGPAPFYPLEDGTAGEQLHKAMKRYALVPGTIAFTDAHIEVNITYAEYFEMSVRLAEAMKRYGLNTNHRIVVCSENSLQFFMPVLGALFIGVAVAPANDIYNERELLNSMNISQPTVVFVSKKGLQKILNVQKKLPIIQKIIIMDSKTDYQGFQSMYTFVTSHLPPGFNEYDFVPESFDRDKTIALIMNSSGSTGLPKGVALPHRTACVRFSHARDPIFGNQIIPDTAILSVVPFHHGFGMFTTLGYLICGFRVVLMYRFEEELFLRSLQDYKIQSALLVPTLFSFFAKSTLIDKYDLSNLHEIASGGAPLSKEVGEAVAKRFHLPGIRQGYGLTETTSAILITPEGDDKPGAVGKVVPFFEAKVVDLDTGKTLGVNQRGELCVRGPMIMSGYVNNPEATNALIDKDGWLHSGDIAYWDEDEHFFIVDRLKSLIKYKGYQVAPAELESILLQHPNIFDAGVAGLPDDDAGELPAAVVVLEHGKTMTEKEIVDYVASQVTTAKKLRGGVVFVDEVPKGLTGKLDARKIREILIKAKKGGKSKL
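Biochemical qHTS of compounds, final roughly 60 µM downward over six points, against 10 nM purified firefly luciferase using Km concentrations of substrates (10 uM D-luciferin, 10 uM ATP) in Tris acetate pH 7.5 buffer; luminescence output.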
* = called active by the depositor; ? = inconclusive; nt = no result shown; [ ] = dose if it differs, or a comment. Hits are enriched below; roughly 7.4% of the tested compounds scored in any of these assays. Calls follow the shape of the dose curve; as a rule, active = well fitted curve in the direction sought with a large enough effect; inconclusive = small, poorly fitted or top-dose-only effect, or another doubt; inactive = no such curve, though single readings can be large; an effect the other way counts as inactive or inconclusive. Potency is read from the fitted curve at half-maximal effect.

SMILES	NPC1 prom act	SMN2 splice enh	Rab9 prom act	ELG1 genotox	p53 reactivator	FLuc modulator
CC(=O)c1ccc(NC(=O)CN2C(=O)CCc3cc(S(=O)(=O)N4CCC(C)CC4)ccc32)cc1	nt	nt	nt	nt	nt	-0.1%
COC(=O)c1ccccc1NC(=O)c1cc(C2CC2)on1	18.7%	?	22.8%	?	-2.4%	-11.1%
Cc1ccccc1N=C1Nc2ccccc2CS1	1.41µM*	12.6µM*	0.631µM*	?	?	4.78µM*
Cc1ccc(CSc2nnc(SCC(=O)N/N=C/c3c(C)nn(-c4ccccc4)c3C)s2)cc1	?	9.0%	?	-12.7%	?	4.26µM*
Clc1ccc(-c2csc(N3CCCCCC3)n2)cc1	5.4%	nt	5.3%	8.3%	?	10.7µM*
COc1cc(/C=C/C(=O)NC(=O)c2ccccc2O)ccc1O	2.5%	nt	-1.3%	1.0%	-10.3%	1.5%
O=C(Cn1c(=O)n(Cc2ccc(F)cc2)c(=O)c2sc3ccccc3c21)Nc1ccc(F)cc1F	nt	5.8%	nt	nt	nt	-1.3%
Cc1c([N+](=O)[O-])c(C(=O)Sc2ccc(Br)cc2)nn1C	3.2%	nt	-10.3%	-9.8%	-4.8%	16.9µM*
CCC(=O)Nc1cccc(-c2nc3ccccc3c(=O)o2)c1	-4.0%	-9.9%	5.1%	-3.0%	-0.4%	?
CC(C)C(=O)Nc1cccc(NC(=O)c2cc3ccccc3o2)c1	?	17.8µM*	?	?	?	6.01µM*
CC(C)(C)c1ccc(C(=O)NCC(=O)NNC(=O)c2ccccc2O)cc1	-2.9%	nt	-1.0%	-0.9%	5.9%	?
NC(=O)c1sc2nc(-c3ccccc3)c3c(c2c1N)CCCC3	1.4%	-58.5%	-0.3%	-5.9%	1.6%	-18.2%
Clc1ccc(CN2CCCN(Cc3ccc(Cl)cc3)C2c2cc3ccccc3c3ccccc23)cc1	nt	-26.7%[9.22 µM]	nt	nt	nt	nt
CCc1sc(Nc2cccc(C)c2)nc1-c1cc2cccc(OC)c2oc1=O	nt	nt	nt	nt	nt	7.57µM*
COc1ccc(NC(=O)c2cc(-c3ccc(OC)c(OC)c3)nc3ccccc23)c(OC)c1	13.8%	nt	18.1%	-0.1%	5.1%	7.57µM*
CC(=O)Nc1ccc(S(=O)(=O)NCc2cn3ccsc3n2)cc1	-2.1%	4.5%	-4.9%	1.4%	-4.3%	-1.5%
O=C(COc1ccc(Cl)cc1Cl)NC1CCSC1=O (centres undefined)	?	?	3.55µM*	16.4µM*	?	10.7µM*
Cc1ccccc1-c1noc(-c2ccccc2C(=O)N2CCCC2)n1	-4.5%	-13.3%	-1.6%	-2.4%	0.4%	2.5%
COc1ccc(OC(=O)c2cnn(-c3ccccc3)c2C)cc1	3.16µM*	?	3.16µM*	?	?	4.78µM*
COc1ccc(/C=C/C(=O)c2ccc[nH]2)c(OC)c1OC	?	?	?	?	27.8%	8.49µM*
O=C(COC(=O)c1cccnc1Cl)c1ccc(Cl)cc1Cl	-0.3%	-4.5%	-8.0%	-0.5%	1.3%	0.757µM*
O=C(O)COCc1nc2ccccc2s1	-0.1%	nt	-2.9%	-2.0%	4.4%	2.5%
CCc1sc(Nc2cccc(C)c2C)nc1-c1cc2cccc(OC)c2oc1=O	nt	nt	nt	nt	nt	3.5%
Cc1cc(C(=O)COC(=O)[C@H](C)NC(=O)c2ccco2)c(C)n1Cc1ccco1	-1.9%	4.0%	5.2%	4.9%	-0.3%	7.57µM*
Cc1cc(S(=O)(=O)N2CCOCC2)c(C)s1	-1.4%	nt	1.0%	1.6%	-6.7%	-0.8%
SMILES	NPC1 prom act	SMN2 splice enh	Rab9 prom act	ELG1 genotox	p53 reactivator	FLuc modulator
COc1ccc2nc(NNC(=O)C3COc4ccccc4O3)sc2c1 (centres undefined)	0.1%	-3.2%	-0.5%	1.5%	18.5%	-12.0%
COc1ccc2cc3cc(C(=O)NCCCN4CCc5ccccc5C4)sc3nc2c1	?	15.8µM*	4.47µM*	7.0%	?	9.53µM*
Cc1cccc(Nc2nnc(SCC(=O)Nc3ccc(C(=O)O)cc3)s2)c1	20.8%	18.0%	-0.4%	-3.5%	1.2%	1.69µM*
O=C(NCCN1CCCCC1)c1ccc(Cn2c(SCc3ccc(F)cc3)nc3cccnc32)cc1	nt	-6.9%	nt	nt	nt	8.49µM*
Cc1ccc(/C=N/Nc2cc(C)nc(N3CCOCC3)n2)cc1	-1.5%	nt	-1.9%	-2.9%	7.4%	2.69µM*
Cc1nn(CCCC(=O)NC(C)c2ccccc2)c(=O)c2nn(-c3ccccc3)c(C)c12 (centres undefined)	-7.5%	nt	-4.2%	0.3%[9.26 µM]	-5.3%	1.6%
CCOC(=O)c1ccc(NC(=O)CCc2c(C)nc3c(c(C)nn3C(C)(C)C)c2C)cc1	nt	-13.1%	nt	nt	nt	-0.6%
CCC(CC)NC(=O)c1cc(S(=O)(=O)N2CCCCC2)ccc1N1CCOCC1	5.4%	nt	-0.4%	-1.2%	4.7%	nt
COc1ccc(OCc2cc(C(=O)NC3CCc4ccccc43)no2)c(Cl)c1 (centres undefined)	-6.1%	nt	0.5%	-4.0%	10.2%	-3.1%
O=c1[nH]c(SCc2cccc(Cl)c2)nc2ccccc12	-0.6%	13.1%	-6.4%	4.1%	1.0%	0.3%
COc1ccccc1NC(=S)NNC(=O)c1c(Cl)c(C)nn1C	-1.8%	-14.1%	7.7%	-6.4%	-1.2%	15.1µM*
O=C(Cc1c[nH]c2ccccc12)Nc1nnc(C2CC2)s1	2.0%	11.2µM*	-0.9%	-10.0%	-1.2%	0.7%
CC(=O)c1ccc(N(CC(=O)NC2CCCC2)C(=O)CNC(=O)c2ccco2)cc1	-3.8%	nt	-1.2%	7.5%	-3.5%	-1.1%
CCCNC(=S)NNC(=O)c1cc(C2CC2)nc2ccccc12	-3.0%	nt	5.1%	-0.1%	-8.3%	21.3µM*
CCOC(=O)c1[nH]cnc1C(=O)NC1CCN(C(=O)OC(C)(C)C)CC1	-1.5%	nt	1.4%	5.9%	7.5%	2.8%
COc1ccc(C)c2sc(=NC(=O)c3ccc(C(C)=O)cc3)n(C)c12	0.562µM*	nt	0.501µM*	?	14.2%	0.675µM*
CCOn1c(=O)c(-c2cc(OC)ccc2OC)[n+]([O-])c2ccccc21	-2.6%	nt	2.9%	-3.9%	nt	-0.6%
COc1ccc(NC(=O)Nc2cc(C)ccc2F)cc1	3.55µM*	?	2.82µM*	23.1µM*	9.7%	12µM*
COc1ccc2oc(-c3ccc(C)c(NC(=O)c4ccc(N5CCOCC5)c([N+](=O)[O-])c4)c3)nc2c1	16.1%	4.1%	3.8%	?	?	6.01µM*
CSc1nnc(-c2ccc(F)cc2)o1	-3.5%	-2.1%	6.7%	9.2%	?	-14.5%
O=C(O)CCCc1ccc2c(c1)CCc1ccccc1-2	-1.0%	nt	-0.7%	9.7%	-6.9%	4.26µM*
